Test results as given in PubChem BioAssay AID1159580 (chemical genetic matrix, 2015).
Values joined by “and” are separate entries in the source; they are usually repeats but may differ in a detail not shown here. Equal entries are not always repeated. About 2,000 (36%) of roughly 5,500 compounds were called active. Roughly 18% stayed inconclusive and do not appear here. Cut-off read from the data, not from the text of the source: active = normalized growth mostly below about 0.91 (no sharp cut-off); inconclusive = no clear call, values can overlap the other calls; inactive = mostly above about 0.92. Some of the results follow.

Test: chemical genetic growth profiling, strain panel (AID 1159580);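 note: tested at 20 µM; growth read once vehicle control cultures reached saturation at 30 °C; 1 = growth at the plate median or of vehicle wells; lower values mean less growth of the strain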
Conditions: S. cerevisiae deletion strains, growth OD

Measured: normalized growth

CC(=O)OCC[C@H](C)CCC=C(C)C
inactive: locus YAL013W, strain DEP1, active compounds read low 1 | locus YAL021C, strain ccr4, active compounds read low 0.993 | locus YAL026C, strain drs2, active compounds read low 0.993 | locus YAL030W, strain snc1, active compounds read low 0.989 | locus YBL061C, strain skt5, active compounds read low 0.992 | locus YBR009C, strain hhf1, active compounds read low 1.06 | locus YBR021W, strain FUR4, active compounds read low 0.991 | locus YBR023C, strain chs3, active compounds read low 0.995 | locus YBR171W, strain sec66, active compounds read low 0.983 | locus YBR229C, strain ROT2, active compounds read low 1.01 | locus YBR231C, strain swc5, active compounds read low 0.986 | locus YBR279W, strain paf1, active compounds read low 0.997 | locus YCL011C, strain gbp2, active compounds read low 1.01 | locus YCL016C, strain dcc1, active compounds read low 0.994 | locus YCL029C, strain bik1, active compounds read low 1.03 | locus YCL061C, strain MRC1, active compounds read low 1 | locus YCL069W, strain vba3, active compounds read low 0.989 | locus YCR088W, strain abp1, active compounds read low 0.989 | locus YDL005C, strain med2, active compounds read low 0.978 | locus YDL035C, strain GPR1, active compounds read low 1.02 | locus YDL040C, strain nat1, active compounds read low 0.993 | locus YDL074C, strain BRE1, active compounds read low 1.05 | locus YDL101C, strain DUN1, active compounds read low 1.01 | locus YDL185W, strain tfp1, active compounds read low 1.02 | locus YDL192W, strain arf1, active compounds read low 1.04 | locus YDR001C, strain nth1, active compounds read low 0.998 | locus YDR069C, strain doa4, active compounds read low 0.991 | locus YDR101C, strain arx1, active compounds read low 1.03 | locus YDR137W, strain rgp1, active compounds read low 0.974 | locus YDR150W, strain NUM1, active compounds read low 1.01 | locus YDR159W, strain sac3, active compounds read low 1.02 | locus YDR162C, strain NBP2, active compounds read low 1.01 | locus YDR195W, strain ref2 0.949 | locus YDR297W, strain sur2, active compounds read low 1.01 | locus YDR318W, strain mcm21, active compounds read low 1.02 | locus YDR334W, strain swr1, active compounds read low 0.998 | locus YDR335W, strain msn5, active compounds read low 0.992 | locus YDR388W, active compounds read low 1.02 | locus YDR392W, strain spt3, active compounds read low 0.966 | locus YDR502C, strain sam2, active compounds read low 1.01 | locus YEL003W, strain gim4, active compounds read low 1 | locus YEL037C, strain rad23, active compounds read low 0.995 | locus YEL061C, strain CIN8 (second series), active compounds read low 1.03 | locus YEL061C, strain CIN8, active compounds read low 1.01 | locus YER015W, strain faa2, active compounds read low 0.993 | locus YER016W, strain bim1, active compounds read low 0.962 | locus YER110C, active compounds read low 1.03 | locus YER111C, strain swi4, active compounds read low 0.992 | locus YER155C, strain BEM2 (second series), active compounds read low 0.973 | locus YER155C, strain BEM2, active compounds read low 0.988 | locus YER167W, strain BCK2, active compounds read low 1.01 | locus YFR010W, strain ubp6, active compounds read low 1.01 | locus YGL078C, strain dbp3, active compounds read low 1.01 | locus YGL086W, strain mad1, active compounds read low 1.01 | locus YGL167C, strain pmr1, active compounds read low 0.99 | locus YGL173C, strain kem1, active compounds read low 0.986 | locus YGL227W, strain vid30, active compounds read low 0.987 | locus YGL240W, strain doc1, active compounds read low 0.978 | locus YGL248W, strain PDE1, active compounds read low 1.02 | locus YGL253W, strain hxk2, active compounds read low 0.997 | locus YGR135W, strain pre9, active compounds read low 1.06 | locus YGR252W, strain gcn5, active compounds read low 1.06 | locus YHR013C, strain ard1, active compounds read low 0.967 | locus YHR027C, strain rpn1, active compounds read low 0.99 | locus YHR030C, strain SLT2, active compounds read low 1 and 1.01 | locus YHR079C, strain IRE1 (second series), active compounds read low 1.02 | locus YHR079C, strain IRE1, active compounds read low 1.01 | locus YHR094C, strain hxt1, active compounds read low 1.02 | locus YHR129C, strain ARP1, active compounds read low 0.999 | locus YHR142W, strain chs7, active compounds read low 0.988 | locus YHR200W, strain rpn10, active compounds read low 1.03 | locus YIL066C, strain RNR3, active compounds read low 1.01 | locus YIL073C, strain SPO22, active compounds read low 1.1 | locus YIL125W, strain kgd1, active compounds read low 1.01 | locus YIR030C, strain dcg1, active compounds read low 1.02 | locus YJL092W, strain hpr5, active compounds read low 0.999 | locus YJL095W, strain BCK1 (second series), active compounds read low 0.99 | locus YJL095W, strain BCK1, active compounds read low 1.02 | locus YJL115W, strain asf1, active compounds read low 0.991 | locus YJL129C, strain trk1, active compounds read low 0.968 | locus YJL134W, strain LCB3, active compounds read low 1.01 | locus YJL154C, strain vps35, active compounds read low 0.981 | locus YJL164C, strain tpk1, active compounds read low 1.02 | locus YJL166W, strain qcr8, active compounds read low 0.96 | locus YJL168C, strain set2, active compounds read low 1.02 | locus YJL187C, strain SWE1 (second series), active compounds read low 1.02 | locus YJL187C, strain SWE1, active compounds read low 0.982
